Molecules are shown by their SMILES. Unmarked numbers belong to inactive results. How the calls were made is not given here.

The target in the test is Pantothenate synthetase (Mycobacterium tuberculosis (strain ATCC 25618 / H37Rv)) (UniProt P9WIL5). Nature of the test: Coupled enzyme confirmation of inhibitors against recombinant Mtb PanC (AID 375).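 Further: 0% = full reaction with vehicle and 100% = no enzyme background.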 The settings on record: coupled enzyme assay; at 10 µM, stronger effect = higher value.
Sequence of Pantothenate synthetase (Mycobacterium tuberculosis (strain ATCC 25618 / H37Rv)) (P9WIL5 whole entry, looked up): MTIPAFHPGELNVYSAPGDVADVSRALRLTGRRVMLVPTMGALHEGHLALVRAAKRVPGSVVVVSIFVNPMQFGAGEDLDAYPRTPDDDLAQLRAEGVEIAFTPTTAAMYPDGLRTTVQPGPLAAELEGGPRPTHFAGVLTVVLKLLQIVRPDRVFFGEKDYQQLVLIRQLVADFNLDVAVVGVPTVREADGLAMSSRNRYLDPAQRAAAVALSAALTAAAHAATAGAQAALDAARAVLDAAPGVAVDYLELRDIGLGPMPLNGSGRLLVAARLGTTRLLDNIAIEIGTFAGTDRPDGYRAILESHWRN

In the case of `CN(C)C(=O)Cn1c(SCC(=O)NC2CCCCC2)nc2ccccc21`, the inhibition is 0%.

Take `CCOC(=O)C(CC)(CCC(=O)O)c1csc(N)n1` (centres undefined): the inhibition was 0%. Turning to `O=C(Nc1ccc(CN2CCOCC2)cc1)c1cc2ccccc2oc1=O`, the inhibition was 4%. For `Cc1nnc2n(Cc3ccccc3)c(=O)c3c4c(sc3n12)COC(C(C)C)C4` (centres undefined), the inhibition is 0%. In the case of `COc1ccccc1OCc1nc2ccccc2[nH]1`, the inhibition is 0%.

Take `CCCCOc1ccc(-c2ncc(Cl)cn2)cc1`: the inhibition is 0%. Take `CCN(CC)C1CCCCC1NS(=O)(=O)c1ccc(Cl)cc1` (centres undefined): the inhibition was 0%.

For `COC(=O)c1cn(NC(=O)c2cccnc2)c(=O)c2ccccc12`, the inhibition is 0%. In the case of `COc1cccc(-c2nc3n(n2)C(c2ccccc2Cl)C(C(N)=O)=C(C)N3)c1` (centres undefined), the inhibition was 0%.

For the molecule `O=C(c1nc2n(n1)C(c1ccc(Cl)cc1)C=C(c1ccccc1)N2)N1CCOCC1` (centres undefined), the inhibition was 0%. With `Cc1ccccc1NC(=O)c1ccc(NC(=O)c2ccco2)cc1` the figure was 0%.

For `CCOc1ncccc1C(=O)Nc1ccc2c(C)cc(=O)oc2c1`, the inhibition was 7%. The value for `Cc1ccc2[nH]c3c(c2c1)CCc1cn[nH]c1-3` was 0%; that for `O=S(=O)(NCCc1ccncc1)c1cc(Br)ccc1F` was 0%; that for `CCC(C)C(=O)Nc1nc2c(s1)C(=O)CC(C)(C)C2` (centres undefined) was 10%. The value for `CCCc1nnc2n1N=C(c1ccc(OC)c(OC)c1)CS2` was 0%; that for `O=C(CCn1c(=O)oc2ccccc21)NCCN1CCOCC1` was 4%.

With `CCN(CC)C(=O)C1=C(C)NC(=O)NC1c1c(F)cccc1Cl` (centres undefined), the inhibition is 0%. With `COc1ccc(NC(=O)CC2CCCCC2)cc1OC` the figure was 4%.

Values taken from PubChem BioAssay.
